From ChEMBL document CHEMBL4513216, “Probing the Open Global Health Chemical Diversity Library for Multistage-Active Starting Points for Next-Generation Antimalarials” (ACS Infect Dis, 2020)
About 8,600 (12%) of roughly 69,000 compounds showed an effect of 50% or more. The sample holds strong results, similar compounds and a random draw of the others, so the mix is not that of the screen.

The molecules below were run on Plasmodium berghei (assay: Screen against P. berghei liver stage (PbLuc), transformed with Luciferase, at 10uM). Conditions: tested at 10 uM.
Type: functional, HepG2
Molecule `CN(C)C(=O)CN1CCc2ncnc(C3CC3)c2CC1` has an INHIBITION of 48.4%.
`Fc1ccc(Oc2nccnc2C2CCN(C3CCOCC3)CC2)cc1` showed an INHIBITION of 38.7%.
For `CC(C)CN1C(=O)CC[C@H]2CN(C(=O)Cn3ccccc3=O)CC[C@H]21`, the INHIBITION was 45.8%.
For `Cn1cnc2c1C(COCC1CCOCC1)CN(c1ncccn1)C2` (configuration not stated), the INHIBITION was 33.4%.
In the case of `Cc1ccc(C(=O)N2C[C@H](N3CCOCC3)[C@@H]3OCCC[C@@H]32)cn1`, the INHIBITION was 50.3%.
With `N[C@H]1CN(C(=O)c2ccc3[nH]c(=O)c(=O)[nH]c3c2)C[C@@H]1c1ccccc1` the INHIBITION was 34.1%.
With `CC(C)c1nccn1-c1cncc(C2CCCN2Cc2cccnc2)n1` (configuration not stated) the INHIBITION was 27.6%.
`CN(C)C(C)(C)CNCc1cn(C)nc1-c1cccnc1` showed an INHIBITION of 23.7%.
`O=C(CCN1CCCO1)N1CC[C@@H](c2ccc3ccccc3c2)[C@H](O)C1` was tested, and the INHIBITION was 8.74%.
`CNc1nc2cn(C3CCCC3)c(=O)c-2c[nH]1` showed an INHIBITION of -24.5%.
`Cc1cnn(CC2CCCCN2C(=O)CCCc2nc(C)no2)c1` (configuration not stated) was tested, and the INHIBITION was 11.3%.
Work on `O=C(C[C@@H]1COC[C@H]2CN(Cc3ccc(F)cc3)C[C@@H]12)N1CCCC1` yielded an INHIBITION of -21.1%.
Work on `O=C1[C@H]2CN(Cc3ccco3)C[C@H]2CN1c1ccsc1` yielded an INHIBITION of 31.1%.
`CCCc1nc2c(c(C)c(C)n2Cc2cccnc2)c(N)c1CC` showed an INHIBITION of 75.2%.
`CC(C)n1nnc(CC(=O)NCC2(c3ccccc3F)CCOCC2)n1` gave an INHIBITION of 27.05%.
`c1cc2c(cc1CN1CCCC3(CCOC3)C1)OCO2` (configuration not stated) gave an INHIBITION of 25.4%.
In the case of `COc1ccc(OC)c(C2CCN(c3ccc4cc[nH]c4n3)C2)c1` (configuration not stated), the INHIBITION was 79.2%.
`Cc1noc(C)c1CC(=O)N1CCCC(Cc2ccccn2)C1` (configuration not stated) showed an INHIBITION of -0.6%.
`CNc1oc(-c2cc(S(=O)(=O)N3CCCCCC3)c(C)o2)nc1C#N` gave an INHIBITION of 39.5%.
In the case of `O=C(c1ccnnc1)N1C[C@@H]2CN(c3ncccn3)C[C@@H]2C1`, the INHIBITION was 21.7%.
In the case of `Cc1ncc(CNCC(C)O)c2cc(C(=O)c3ccc(Br)cc3)oc12` (configuration not stated), the INHIBITION was 50.5%.
Work on `Cn1cc(S(=O)(=O)NC(=O)C2(c3cccc(Cl)c3)CC2)cn1` yielded an INHIBITION of -6.94%.
Molecule `CCc1nc(C2CCCN(C(=O)c3ccc4[nH]cnc4c3)C2)no1` (configuration not stated) has an INHIBITION of 5.7%.
For `Cc1cc(NC(=O)Cn2ccccc2=O)n(C)n1`, the INHIBITION was 11.5%.
`O=C(CCCC(=O)NCc1cccc(Br)c1)NCCN1CCCC1` showed an INHIBITION of 17.5%.
`COC1CCN(C(=O)CC2CCCC2)CC(=O)N(C)c2ccccc21` (configuration not stated) showed an INHIBITION of 3.31%.
In the case of `Cc1cc(C2CCCN(C(=O)c3ccc(OCC4CC4)nc3)C2)n[nH]1` (configuration not stated), the INHIBITION was 20.4%.
In the case of `O=C(c1ccc[nH]1)N1C[C@H](OCc2ccccn2)[C@H]2COC[C@H]21`, the INHIBITION was 64.8%.
`COCCN1CCCN(C(=O)c2oc(C)nc2C)CC1` gave an INHIBITION of 33.4%.
With `OCC1(CCOc2ccccc2)CCN(c2ccc(Cl)cn2)CC1` the INHIBITION was 32.2%.
`O=C(NCc1nnc2n1CCCCC2)N1CCC2(CCCCC2)C1` showed an INHIBITION of 47.9%.
`COc1cccc(CC(=O)N2CCC(O)(C(F)(F)F)C2)c1` (configuration not stated) gave an INHIBITION of 49.1%.
`Cc1nc(Cn2c(=O)cnc3ccccc32)n(C)n1` gave an INHIBITION of 17.6%.
In the case of `O[C@@H]1CN(Cc2ccc(F)cc2)CC[C@H]1NCc1ccccn1`, the INHIBITION was 28.55%.
With `CCc1nnc2ccc(N3CCN(S(=O)(=O)c4ccc(Cl)s4)CC3)nn12` the INHIBITION was 32.3%.
For `O=C(c1ccnnc1)N1C[C@H](OCc2ccccn2)[C@H]2COC[C@H]21`, the INHIBITION was 5.67%.
`CCS(=O)(=O)N1CCC2(CC1)CN(c1cccnc1)C(=O)CO2` gave an INHIBITION of 45.7%.
`Cc1nc(CN2CCC23CCN(C(=O)c2ccncc2)CC3)cs1` was tested, and the INHIBITION was 12.7%.
`O=C(c1ccncc1F)N1CCc2ncnc(C3CC3)c2CC1` was tested, and the INHIBITION was -2.72%.
`CN(C)c1nc2c(c(=O)[nH]1)CCN(C(=O)c1cccc3nccnc13)C2` was tested, and the INHIBITION was 6.8%.
Molecule `O=C1COC2(CCN(c3ncccn3)CC2)CN1` has an INHIBITION of 70%.
For `Cc1nc(CN2CCN(C(=O)c3scnc3C)CC2)cs1`, the INHIBITION was -17.1%.
Molecule `O=C(Nc1ccccn1)c1cncc(C2CCNCC2)n1` has an INHIBITION of -35.5%.
For `c1cnc(N2CCC3(CCN(CC4CC4)CC3)CC2)nc1`, the INHIBITION was -5.69%.
`c1coc(CN2CCc3ncnc(C4CCOC4)c3CC2)c1` (configuration not stated) showed an INHIBITION of 79.6%.
`CCSCCN1CCCN(S(C)(=O)=O)CC1` showed an INHIBITION of 37.7%.
With `CN(C)CC(=O)N1CCN(c2cc(N3CCCC3CO)ncn2)CC1` (configuration not stated) the INHIBITION was -5.1%.
`COc1ccc(C(=O)C2CCCN(c3cc(OC)ncn3)C2)c(C)c1` (configuration not stated) was tested, and the INHIBITION was 91.8%.
In the case of `Oc1nc(N2CCOCC2)nc2c1CCN(Cc1ccccc1)CC2`, the INHIBITION was 35.2%.
`CCN(CC)c1ccc2ccc(C(=O)O)cn12` showed an INHIBITION of 39.3%.
With `CC(=Cc1ccccc1)CNCc1cccc(C(N)=O)c1` the INHIBITION was 4.3%.
Work on `CCc1nc(CN2CCCC(Nc3ncnc4ccsc34)C2)no1` (configuration not stated) yielded an INHIBITION of 88.5%.
For `Cc1cnc(C)c(N2CCN(CCCc3ccncc3)CC2)n1`, the INHIBITION was 76%.
`COCCN1C(=O)[C@@H]2CC[C@H]1CN(C(=O)Cc1ccc(O)c(Cl)c1)C2` was tested, and the INHIBITION was -82.7%.
`COc1ccc(NC(=O)c2cnc(C3CCN(C(C)=O)C3)nc2C)cc1` (configuration not stated) showed an INHIBITION of 25.55%.
Work on `O=C1Nc2ccccc2C12CCCN(Cc1ccncc1)C2` (configuration not stated) yielded an INHIBITION of 16.6%.
Molecule `COCCN(C)C[C@@H]1CCC[C@@H]2CN(c3cc(OC)ncn3)C[C@@H]21` has an INHIBITION of 41.5%.
In the case of `CC(=O)N1CCC(c2cccc(NC3CCOCC3)n2)CC1`, the INHIBITION was 11.8%.
Work on `O=C(CN1CCOC(Cn2cccn2)C1)Nc1nccs1` (configuration not stated) yielded an INHIBITION of 53.3%.
In the case of `CCn1nnc2c1C(COCCN(C)C)CN(c1nncs1)C2` (configuration not stated), the INHIBITION was 57.1%.
For `CCN(CC)CC(=O)N1CCCC1Cn1cccn1` (configuration not stated), the INHIBITION was 21.5%.
`O=C(c1ccsc1)N1CCCC(c2cc(C(F)(F)F)[nH]n2)C1` (configuration not stated) gave an INHIBITION of 57.2%.
`CCC(CC)c1nnc(NC(=O)N2CCC(C(N)=O)CC2)s1` was tested, and the INHIBITION was 12.6%.
For `CN(C)C[C@@H]1CN(C(=O)c2cc(-c3ccccc3)n[nH]2)C[C@@H]1CO`, the INHIBITION was 43.9%.
In the case of `CCc1nccn1C1CCCN(C(=O)c2ccoc2C)C1` (configuration not stated), the INHIBITION was 21.6%.
`CC(=O)N(Cc1noc(C)n1)C1CCN(CC2(O)CCCCC2)C1` (configuration not stated) showed an INHIBITION of 33.7%.
With `Cc1ncsc1CNC(=O)N(CCCO)C1CCc2ccccc21` (configuration not stated) the INHIBITION was -7.35%.
